Data: PubChem BioAssay AID1159580 (chemical genetic matrix, 2015)
The whole screen tested about 5,500 compounds, of which about 2,000 (36%) were called active. About 18% were inconclusive and are not listed. No stated cut-off is given here; in the data, active means normalized growth mostly below about 0.91 (no sharp cut-off); inconclusive means no clear call, values can overlap the other calls; inactive means mostly above about 0.92. This is one part of the list.

Experiment: chemical genetic growth profiling, strain panel (AID 1159580);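 further: tested at 20 µM; growth read once vehicle control cultures reached saturation at 30 °C; 1 = growth at the plate median or of vehicle wells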
Conditions: growth OD

Measured: normalized growth

Cc1c(N(C)CS(=O)(=O)O)c(=O)n(-c2ccccc2)n1C
inactive: S. cerevisiae deletion strains, locus YJR075W, strain HOC1, stronger effect = lower value 1 | S. cerevisiae deletion strains, locus YKL009W, strain mrt4, stronger effect = lower value 1.03 | S. cerevisiae deletion strains, locus YKL068W, stronger effect = lower value 0.998 | S. cerevisiae deletion strains, locus YKL085W, strain MDH1 (second series), stronger effect = lower value 0.99 | S. cerevisiae deletion strains, locus YKL085W, strain MDH1, stronger effect = lower value 0.99 | S. cerevisiae deletion strains, locus YKL160W, strain elf1, stronger effect = lower value 1.02 | S. cerevisiae deletion strains, locus YKL190W, strain CNB1, stronger effect = lower value 1.01 | S. cerevisiae deletion strains, locus YKR001C, strain vps1, stronger effect = lower value 1.01 | S. cerevisiae deletion strains, locus YKR026C, strain gcn3, stronger effect = lower value 1.01 | S. cerevisiae deletion strains, locus YKR091W, strain srl3, stronger effect = lower value 1.01 | S. cerevisiae deletion strains, locus YLL001W, strain dnm1, stronger effect = lower value 1.01 | S. cerevisiae deletion strains, locus YLL026W, stronger effect = lower value 1.01 | S. cerevisiae deletion strains, locus YLL041C, strain sdh2, stronger effect = lower value 1 | S. cerevisiae deletion strains, locus YLR027C, strain aat2, stronger effect = lower value 1.01 | S. cerevisiae deletion strains, locus YLR039C, strain RIC1, stronger effect = lower value 0.92 | S. cerevisiae deletion strains, locus YLR058C, strain SHM2, stronger effect = lower value 0.987 | S. cerevisiae deletion strains, locus YLR102C, strain apc9, stronger effect = lower value 0.984 | S. cerevisiae deletion strains, locus YLR113W, strain HOG1, stronger effect = lower value 0.996 | S. cerevisiae deletion strains, locus YLR221C, strain rsa3, stronger effect = lower value 1.01 | S. cerevisiae deletion strains, locus YLR258W, strain gsy2, stronger effect = lower value 1.01 | S. cerevisiae deletion strains, locus YLR262C, strain YPT6 (second series), stronger effect = lower value 0.999 | S. cerevisiae deletion strains, locus YLR262C, strain YPT6, stronger effect = lower value 0.962 | S. cerevisiae deletion strains, locus YLR268W, strain sec22, stronger effect = lower value 0.992 | S. cerevisiae deletion strains, locus YLR320W, strain mms22, stronger effect = lower value 1.03 | S. cerevisiae deletion strains, locus YLR330W, strain CHS5, stronger effect = lower value 0.993 | S. cerevisiae deletion strains, locus YLR342W, strain FKS1 (second series), stronger effect = lower value 0.961 | S. cerevisiae deletion strains, locus YLR342W, strain FKS1, stronger effect = lower value 1.02 | S. cerevisiae deletion strains, locus YLR357W, strain rsc2, stronger effect = lower value 1.03 | S. cerevisiae deletion strains, locus YLR370C, strain arc18, stronger effect = lower value 1 | S. cerevisiae deletion strains, locus YLR371W, strain rom2, stronger effect = lower value 0.977 | S. cerevisiae deletion strains, locus YLR384C, strain iki3, stronger effect = lower value 1.01 | S. cerevisiae deletion strains, locus YLR418C, strain cdc73, stronger effect = lower value 0.948 | S. cerevisiae deletion strains, locus YML016C, strain PPZ1, stronger effect = lower value 0.99 | S. cerevisiae deletion strains, locus YML032C, strain rad52, stronger effect = lower value 0.999 | S. cerevisiae deletion strains, locus YML120C, strain ndi1, stronger effect = lower value 1.01 | S. cerevisiae deletion strains, locus YML124C, strain tub3, stronger effect = lower value 0.988 | S. cerevisiae deletion strains, locus YMR058W, strain fet3, stronger effect = lower value 1.01 | S. cerevisiae deletion strains, locus YMR078C, strain ctf18, stronger effect = lower value 0.978 | S. cerevisiae deletion strains, locus YMR125W, strain sto1, stronger effect = lower value 1.02 | S. cerevisiae deletion strains, locus YMR129W, stronger effect = lower value 1 | S. cerevisiae deletion strains, locus YMR205C, strain PFK2, stronger effect = lower value 1.02 | S. cerevisiae deletion strains, locus YMR223W, strain ubp8, stronger effect = lower value 0.962 | S. cerevisiae deletion strains, locus YMR231W, strain pep5, stronger effect = lower value 1.02 | S. cerevisiae deletion strains, locus YMR263W, strain SAP30, stronger effect = lower value 1.01 | S. cerevisiae deletion strains, locus YMR307W, strain GAS1, stronger effect = lower value 0.906 | S. cerevisiae deletion strains, locus YNL067W, strain RPL9B, stronger effect = lower value 1.01 | S. cerevisiae deletion strains, locus YNL071W, strain lat1, stronger effect = lower value 1.02 | S. cerevisiae deletion strains, locus YNL183C, strain NPR1, stronger effect = lower value 0.924 | S. cerevisiae deletion strains, locus YNL209W, strain ssb2, stronger effect = lower value 1.02 | S. cerevisiae deletion strains, locus YNL233W, strain BNI4, stronger effect = lower value 1 | S. cerevisiae deletion strains, locus YNL248C, strain rpa49, stronger effect = lower value 1.02 | S. cerevisiae deletion strains, locus YNL250W, strain rad50, stronger effect = lower value 0.969 | S. cerevisiae deletion strains, locus YNL271C, strain bni1, stronger effect = lower value 0.992 | S. cerevisiae deletion strains, locus YNL298W, strain CLA4, stronger effect = lower value 0.993 | S. cerevisiae deletion strains, locus YNL307C, strain MCK1, stronger effect = lower value 0.987 | S. cerevisiae deletion strains, locus YNL322C, strain KRE1 (second series), stronger effect = lower value 1.01 | S. cerevisiae deletion strains, locus YNL322C, strain KRE1, stronger effect = lower value 0.998 | S. cerevisiae deletion strains, locus YNR049C, strain mso1, stronger effect = lower value 1 | S. cerevisiae deletion strains, locus YNR052C, strain pop2, stronger effect = lower value 0.985 | S. cerevisiae deletion strains, locus YOL006C, strain TOP1, stronger effect = lower value 1.14 | S. cerevisiae deletion strains, locus YOL012C, strain htz1 0.803 | S. cerevisiae deletion strains, locus YOL147C, strain pex11, stronger effect = lower value 0.985 | S. cerevisiae deletion strains, locus YOR001W, strain rrp6, stronger effect = lower value 1.01 | S. cerevisiae deletion strains, locus YOR061W, strain CKA2, stronger effect = lower value 0.989 | S. cerevisiae deletion strains, locus YOR069W, strain VPS5, stronger effect = lower value 0.984 | S. cerevisiae deletion strains, locus YOR070C, strain gyp1, stronger effect = lower value 1.01 | S. cerevisiae deletion strains, locus YOR080W, strain dia2, stronger effect = lower value 1.01 | S. cerevisiae deletion strains, locus YOR083W, strain WHI5, stronger effect = lower value 1.02 | S. cerevisiae deletion strains, locus YOR106W, strain vam3, stronger effect = lower value 1.03 | S. cerevisiae deletion strains, locus YOR136W, strain idh2, stronger effect = lower value 0.986 | S. cerevisiae deletion strains, locus YOR144C, strain elg1, stronger effect = lower value 0.989 | S. cerevisiae deletion strains, locus YOR184W, strain ser1, stronger effect = lower value 1.03 | S. cerevisiae deletion strains, locus YOR231W, strain MKK1, stronger effect = lower value 0.996 | S. cerevisiae deletion strains, locus YOR265W, strain rbl2, stronger effect = lower value 1.01 | S. cerevisiae deletion strains, locus YOR270C, strain vph1, stronger effect = lower value 1.05 | S. cerevisiae deletion strains, locus YOR290C, strain snf2, stronger effect = lower value 1.01 | S. cerevisiae deletion strains, locus YOR316C, strain cot1, stronger effect = lower value 0.981 | S. cerevisiae deletion strains, locus YPL051W, strain arl3, stronger effect = lower value 1.01 | S. cerevisiae deletion strains, locus YPL055C, strain LGE1, stronger effect = lower value 1.05 | S. cerevisiae deletion strains, locus YPL078C, strain atp4, stronger effect = lower value 1.02 | S. cerevisiae deletion strains, locus YPL106C, strain sse1, stronger effect = lower value 1.02 | S. cerevisiae deletion strains, locus YPL240C, strain hsp82, stronger effect = lower value 1.01 | S. cerevisiae deletion strains, locus YPL256C, strain CLN2, stronger effect = lower value 1.01 | S. cerevisiae deletion strains, locus YPR119W, strain clb2, stronger effect = lower value 0.986 | S. cerevisiae deletion strains, locus YPR141C, strain kar3, stronger effect = lower value 0.981 | S. cerevisiae deletion strains, locus YPR163C, strain tif3, stronger effect = lower value 1.01 | S. cerevisiae deletion strains, locus YPR167C, strain met16, stronger effect = lower value 0.977 | S. cerevisiae deletion strains, strain wtn01, stronger effect = lower value 0.986 | S. cerevisiae strains, strain wild type, stronger effect = lower value 0.995
